± gives the standard deviation.
Test system: MILI (PIWIL2) piRISC loaded with piRNA #1 (26 nt)
Assay: pre-steady-state target cleavage rate (min^-1); guide: piRNA #1 5'p-UGAGGUAGUAGGUUGUAUAGUAUCCA; MIWI and MILI are mouse PIWI proteins and EfPiwi is from a freshwater sponge; tags in brackets are library labels; higher = faster piRNA-guided slicing of the target
Conditions: auxiliary factor: 500 nM mouse GTSF1
Summary of the method: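 In HEPES–potassium acetate buffer at 33 °C, […] transcribed, DNA-blocked target RNA library was mixed with 1 nM active affinity-purified piRISC carrying one synthetic guide, with or without 500 nM GTSF1 partner protein, for 0–8 or 0–960 min. Uncleaved targets were sequenced and normalised to depth and to weakly complementary targets; three trials were pooled and k3 was capped at 0.0001 min^-1. The pre-steady-state cleavage rate followed from a burst-and-steady-state fit.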
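Also: 1 nM active piRISC with 0.1 nM target library at 33 °C single turnover.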

Sequence	pre-steady-state target cleavage rate
GGAGACCUAUGAUAUGUACCUACUGACCUCA	< 0.0001
GGAGACCUAUGAUAACAACCUCCUACCUCA	0.00522 ± 0.0021
GGAGACCUAUGAAUACAACCUAGUACCUGA	< 0.0001
GGAGACCUAUGAUAUGAAGGAACUACCUCA	< 0.0001
GGAGACCUUACUAAACAACCUACUACCUGA	0.0914 ± 0.017
GGAGACCUAUCUAUACAACCUACAUGCUCA	0.068 ± 0.021
GGAGACCUAUCUAUUCAACCUUCUACCUCA	0.0069 ± 0.0028
GGAGACCAUAGUAUACAACCUUCUACCUCA	0.0111 ± 0.0041
GGAGACCUAUGAUAACAACCUACUACCUCG [g2:g16:cont:t1G]	0.00536 ± 0.0027
GGAGACCUAUGUAAACAACCUACUACCACA	0.00967 ± 0.0036
GGAGACCUAUCUAUACUACCUACUACCUGA	0.0569 ± 0.013
GGAGACCUAUGUAUACUACCUAGUACCUCA	0.00575 ± 0.0022
GGAGAGGAUAUAUACAACCUACUACCUCA	0.165 ± 0.014
GGAGACCUAACUAUACAACCUAGCUACCUCA	0.0209 ± 0.008
GGAGACCUAUGAUAUGUUCCUACUAACUCA	< 0.0001
GGAGACCUAUGAUAUCAUGCUACUACCUCA	< 0.0001
GGAGACCUAUGUAUACAACCUACUACGCUCA	0.0944 ± 0.013
GGAGACCUAUCUAAACAACCUACUAGCUCA	0.0571 ± 0.011
GGAGACCUAUGAUUACAACGUACUACCACA	0.00319 ± 0.0028
GGAGAGGAUUCUAAACAACCUACUACCUCA	0.149 ± 0.01
GGAGACCUAUGUAUACAACCUACUACACUCA	0.12 ± 0.018
GGAGACCUAACUAUACAUCCUACUACGUCA	0.173 ± 0.052

Sequence	pre-steady-state target cleavage rate
GGAGACCUAUGAUAUCAACCUACACCUCA	< 0.0001
GGAGACCUUACUAUAUCAACCUACUACCUCA	0.0609 ± 0.0086
GGAGACCAUACUAAACUACCUACUACCUCA	0.142 ± 0.013
GGAGACCUAUGAUAUCUAACCUACUACCUCA	0.00471 ± 0.0023
GGAGUGGAUUCUAUAGAACCUACUACCUCA	0.179 ± 0.012
GGAGACCUAUCAAUUCAACCUACUACCUCA	0.00721 ± 0.0029
GGAGACGAUACUAUAGAACCUACUUCCUCA	0.0055 ± 0.0044
GGAGACCUAACUAUACUUCCUACUACCUCA	0.054 ± 0.011
GGAGACCUAUCUAUAGAACCUACAACCUCA	0.00275 ± 0.0025
GGAGACCUAUGUAUUCAACCUACAACCUCA	0.0352 ± 0.0064
GGAGACCUAUGUAUACAACCAACUACCUCA	0.0033 ± 0.002
GGAGACCAUACUAUACAAUCUACUACCUCA	0.146 ± 0.013
GGAGACCUAUGAUUACAACCUACUAGCUCA	0.00322 ± 0.0026
GGAGACCAUACUAUACAACGUACUACCUGA	0.011 ± 0.0036
GGAGACCUAUGAUAACAACCUACUACCGUCA	0.00366 ± 0.0026
GGAGACCUAUGAUUACAAGCUACUAGCUCA	0.00635 ± 0.0034
GGAGACCUAUCUAUUCAACCUACAACCUCA	0.0889 ± 0.011
GGAGACCUAUGAUUACAACCUACAUACCUCA	0.00484 ± 0.0019
GGAGACGAUACUAAACAACCUACUAGCUCA	0.111 ± 0.019
GGAGACCUUACUAUACAAGGAUGAUGGAGA [g13:g22:cont:t1A]	< 0.0001
GGAGACCUAUGAAUACAACCUACUGACCUCA	0.00755 ± 0.0029
GGAGACCUAUGAUUAGCAACCUACUACCUCA	0.00597 ± 0.0035

Sequence	pre-steady-state target cleavage rate
GGAGACCUUACUAUACAACCUACUCCUCA	0.00492 ± 0.0027
GGAGACCUAUCUAUCACAACCUACUACCUCA	0.0519 ± 0.01
GGAGACCAUACUAAACAACCUACUACCUGA	0.13 ± 0.018
GGAGACCUAUCUAUACAAACUACUACCUCA	0.171 ± 0.015
GGAGAGGAUACUUUAGAACCUACUACCUCA	0.153 ± 0.0078
GGAGACCUAUGAAUACAACCUAUCUACCUCA	0.00974 ± 0.0026
GGAGAGGAUACUAUAGAACCUACUUCCUCA	0.00501 ± 0.0029
GGAGACCUAUGAUAUGUACCUAGUACCUCA	< 0.0001
GGAGACCUUACAAUACAACCUACUUCCUCA	0.0632 ± 0.014
GGAGUGGAACUAUACAACCUACUACCUCA	0.159 ± 0.011
GGAGUGGAUACUAGACAACCUACUACCUCA	0.193 ± 0.011
GGAGACCUAUCUAUUCAACCUACUACGUCA	0.0451 ± 0.0089
GGAGACCAUACAUAACAACCUACUACCUCA	0.0246 ± 0.0068
GGAGACCUAUCUAUACAACCUACAACCUGA	0.0151 ± 0.0061
GGAGACCUAUCAAAACAACCUACUACCUCA	0.0082 ± 0.0029
GGAGACCUAUCUUUACAACCUAGUACCUCA	0.00897 ± 0.003
GGAGACCUAUGAUAUGUACCAUCUACCUCA	< 0.0001
GGAGACCUAUGAUUACAACCUACUACCUCC [g2:g17:cont:t1C]	0.00979 ± 0.0034
GGAGACCUAUGAUAUGUACCUACUACCGCA	< 0.0001
GGAGACCUUACUAUACAACCUACUACCUUA	0.174 ± 0.019
GGAGACCUAUGAUAUGUACCUACUUGGAGA [g7:g13:cont:t1A]	< 0.0001

Reference: the supplement of paper PMC10338343
